Bioassay records deposited in PubChem by National Center for Advancing Translational Sciences (NCATS).
Hits are enriched below; roughly 6.4% of the tested compounds scored in any of these assays.
RORg inh: qHTS for inhibitors of ROR gamma transcriptional activity. Drosophila S2 Gal4-RORgamma UAS-luciferase reporter, 20 h. 310,000 tested, 5.4% active. Nuclear receptor ROR-gamma (Mus musculus), P51450. Potency, µM (doses to about 53.6 µM), for inactives: top-dose activity change, negative = inhibition, usual class: inhibitors; further: nearly all actives have a fitted effect of over 60% in size
Target sequence (P51450 whole entry, looked up, the tested form may be a part): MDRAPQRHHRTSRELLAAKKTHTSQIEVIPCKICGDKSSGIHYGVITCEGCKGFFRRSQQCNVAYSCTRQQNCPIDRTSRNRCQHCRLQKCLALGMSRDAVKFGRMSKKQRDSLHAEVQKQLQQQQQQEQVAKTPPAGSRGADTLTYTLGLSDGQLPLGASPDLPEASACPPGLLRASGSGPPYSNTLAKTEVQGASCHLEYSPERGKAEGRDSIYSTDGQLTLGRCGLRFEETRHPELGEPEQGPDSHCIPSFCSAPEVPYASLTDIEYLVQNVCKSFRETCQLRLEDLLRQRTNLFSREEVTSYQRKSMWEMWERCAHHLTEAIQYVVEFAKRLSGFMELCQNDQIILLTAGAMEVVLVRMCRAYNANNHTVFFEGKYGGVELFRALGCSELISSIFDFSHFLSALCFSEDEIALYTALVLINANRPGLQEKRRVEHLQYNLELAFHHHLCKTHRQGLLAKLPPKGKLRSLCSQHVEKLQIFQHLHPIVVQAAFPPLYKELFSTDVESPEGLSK
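Luciferase reporter read in Schneider cells carrying Gal4-RORγ (mouse) and UAS-Photinus luciferase; cells given compound 1 h before 700 uM copper sulfate induction, then incubated 20 h at ambient temperature.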
Gal4-VP16 FLuc: VP16 counterscreen qHTS for inhibitors of ROR gamma transcriptional activity; Drosophila S2 Gal4-VP16 UAS-luciferase, luminescence, 20 h; Potency, µM (titrated, usually from 53.6 µM), for the others: top-dose activity, negative = inhibition, most hits filed as inhibitors; 310,000 tested, 3.5% active; AID 2546, 2010;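 further: Gal4-VP16 expression switched on by copper sulfate through the metallothionein promoter; nearly all actives have a fitted effect of over 50% in size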
KinaseGlo FLuc: Counterscreen for Luciferase (Kinase-Glo TM) Inhibition | Luciferin 4-monooxygenase (Photuris pensylvanica), Q27757 | Kinase-Glo luciferase, ATP luminescence, 8 min | Potency, µM (series often up to 38.3 µM), for inactives: at the highest dose activity change, negative = inhibition, hits mostly inhibitors | 200,000 tested, 0.28% active; further: nearly all actives have a fitted effect of over 60% in size
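Compounds were added to a substrate mix at pH 7.2 (50 mM imidazole, 10 uM ATP, within the enzyme's linear range), followed by Kinase-Glo detection reagent; luminescence was measured after 8 minutes at ambient temperature.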
Numbers without * were called inactive; [ ] = remark or other dose. The call rests on the fitted dose curve; in most records, active means well fitted curve in the direction sought with a large enough effect; inconclusive means small, poorly fitted or top-dose-only effect, or another doubt; inactive means no such curve, though single readings can be large; an effect the other way counts as inactive or inconclusive. On the % scale 0 is the no-effect control and ±100 the full control effect; potency means the concentration at half of the fitted maximal effect.

`COC(=O)N1N=C(c2ccccc2)CC1(O)C(F)(F)F` (centres undefined) gave RORg inh -2%, Gal4-VP16 FLuc 1% and KinaseGlo FLuc -18%.
`O=C1/C(=C/c2ccccc2)CCCc2ccccc21` gave RORg inh inconclusive, Gal4-VP16 FLuc -10% and KinaseGlo FLuc -5%.
For CCn1c(CSCc2ccccc2)n[nH]c1=S the results were RORg inh 4µM*, Gal4-VP16 FLuc inconclusive and KinaseGlo FLuc 2%.
Screening COc1ccc2c(ccn2S(=O)(=O)c2ccccc2)c1 returned RORg inh -20%[1.91 µM] and Gal4-VP16 FLuc -11%.
Screening O=C(COC(=O)/C=C/c1ccc(Br)o1)NCCCN1CCCC1=O returned RORg inh -9%, Gal4-VP16 FLuc -6% and KinaseGlo FLuc 3%.
`Cc1ccc(CN2CCN(C(=O)c3ccncc3)CC2)cc1` gave RORg inh 17%, Gal4-VP16 FLuc -9% and KinaseGlo FLuc -1%.
`Cc1[nH]c2ccc(Br)cc2c(=S)c1C/C=C/Cl` gave RORg inh 7.9µM* and Gal4-VP16 FLuc -17%.
COc1cc(C(=O)NC(=S)Nc2ccc(Cl)cn2)cc(OC)c1OC was read as RORg inh 5µM* and Gal4-VP16 FLuc 11µM*.
`CCc1ccc(N(CC(=O)NC2CCCC2)C(=O)CCC(=O)Nc2ccccn2)cc1` gave RORg inh -4% and Gal4-VP16 FLuc 9%.
For O=C(CSc1cccc[n+]1[O-])Nc1ccccc1Oc1ccccc1 the results were RORg inh 6.3µM*, Gal4-VP16 FLuc 7.9µM* and KinaseGlo FLuc -2%.
For O=C(c1cc2cc(Cl)ccc2[nH]1)N1CCN(C(=O)c2ccco2)CC1 the results were RORg inh 20% and Gal4-VP16 FLuc -8%.
For O=[N+]([O-])c1ccccc1NC(=S)N/N=C/c1ccc(O)c(O)c1 the results were RORg inh 10µM*, Gal4-VP16 FLuc inconclusive and KinaseGlo FLuc 2%.
For CC(C)(C)OC(=O)NCCCC[C@H](NC(=O)c1[nH]cnc1C(=O)Nc1ccccc1)C(=O)OC(C)(C)C the results were RORg inh 13µM* and Gal4-VP16 FLuc inconclusive.
`C=CCN1C(c2ccc(OCC)cc2)=CS/C1=C(\C#N)c1nnc2n1CCCCC2` gave RORg inh 10%[0.365 µM] and KinaseGlo FLuc -3%.
For Cc1c(/C=N\NC(=O)c2ccc([N+](=O)[O-])cc2)cnn1C the results were RORg inh -34%, Gal4-VP16 FLuc 3% and KinaseGlo FLuc -5%.
`O=C(NCc1ccccc1)C1CCN(S(=O)(=O)c2ccc(Cl)cc2)CC1` gave RORg inh inconclusive, Gal4-VP16 FLuc -9% and KinaseGlo FLuc 3%.
CCc1ccccc1NC(=O)CCc1c(C)nc(SC)nc1C was read as RORg inh -25% and Gal4-VP16 FLuc -3%.
Screening O=C(NCCc1ccc(Cl)cc1)C1CCC(CNc2nc(=S)[nH]c3ccccc23)CC1 (centres undefined) returned RORg inh 11µM*, Gal4-VP16 FLuc inconclusive and KinaseGlo FLuc -1%.
`CC(c1ccco1)N(C(=O)COc1ccc(Cl)cc1Cl)c1ccccn1` (centres undefined) gave RORg inh inconclusive, Gal4-VP16 FLuc 11µM* and KinaseGlo FLuc -5%.
C=CCN=c1scc(-c2ccc(F)cc2)n1/N=C/c1ccccn1 was read as RORg inh 8.9µM*, Gal4-VP16 FLuc 11µM* and KinaseGlo FLuc 1%.
`NC(N)=NCCC[C@H](NC(=O)[C@H](Cc1ccccc1)NC(=O)[C@@H]1CCCN1C(=O)[C@H](CO)NC(=O)[C@H](Cc1ccccc1)NC(=O)CNC(=O)[C@@H]1CCCN1C(=O)[C@@H]1CCCN1C(=O)[C@@H](N)CCCN=C(N)N)C(=O)O` gave RORg inh -1% and Gal4-VP16 FLuc -4%.
Screening Cc1nc2cnc(N3CCN(C)CC3)nc2n(-c2ccccc2)c1=O returned RORg inh -22% and Gal4-VP16 FLuc -1%.
COC(=O)CN=Cc1c(C)[nH]n(-c2ccccc2)c1=O was read as RORg inh 0%, Gal4-VP16 FLuc 5% and KinaseGlo FLuc 0%.
Screening CCOCCCn1c(=S)[nH]c2cc(C(=O)N3CCOCC3)ccc2c1=O returned RORg inh -9%, Gal4-VP16 FLuc -5% and KinaseGlo FLuc -3%.
`O=C(Nc1ccccc1)C(c1ccccc1)c1ccccc1` gave RORg inh -20% and Gal4-VP16 FLuc -14%.
Screening Cc1ccsc1/C=N/Nc1nc(Cl)c(Cl)cc1Cl returned RORg inh -34%, Gal4-VP16 FLuc 4% and KinaseGlo FLuc -3%.
Screening CC1(C)CC(=O)C(C=NCCN2CCN(C3CC(=O)N(c4ccc(Br)cc4)C3=O)CC2)=C(O)C1 (centres undefined) returned RORg inh 8%, Gal4-VP16 FLuc 3% and KinaseGlo FLuc 1%.
`COCCNc1nc(C)nc2c1nc(-c1ccccc1)n2CCN1CCCC1` gave RORg inh -9%, Gal4-VP16 FLuc -11% and KinaseGlo FLuc -2%.
For CC1CN(CN2C(=O)c3ccccc3C2=O)CC(C)O1 (centres undefined) the results were RORg inh 37%, Gal4-VP16 FLuc 13µM* and KinaseGlo FLuc 1%.
Fc1ccc(N2Cc3ccsc3C=N2)cc1 was read as RORg inh 23%, Gal4-VP16 FLuc 2% and KinaseGlo FLuc -4%.
`c1ccc(Cn2c(CNc3nc4ccccc4n3CCN3CCCCC3)nc3ccccc32)cc1` gave RORg inh inconclusive, Gal4-VP16 FLuc inconclusive and KinaseGlo FLuc 7%.
`Cc1ccc(C(=O)NNC(=O)C2CCN(c3ncccn3)CC2)cc1` gave RORg inh 7% and Gal4-VP16 FLuc 2%.
Screening CC(C)(CNC(=S)NCCc1ccccc1)CNC(=S)NCCc1ccccc1 returned RORg inh inconclusive, Gal4-VP16 FLuc 8.9µM* and KinaseGlo FLuc -7%.
For O=c1cc2oc3cc(O)c(O)cc3c(-c3ccccc3[N+](=O)[O-])c-2cc1O the results were RORg inh -32% and Gal4-VP16 FLuc inconclusive.
For CCn1ccnc1CN(C)Cc1c(C(=O)N2CCCCCCC2)nc2ccc(Cl)cn12 the results were RORg inh inconclusive and Gal4-VP16 FLuc -3%.
COc1ccc(-c2cc(=O)c3c(O)cc(O)c(-c4cc(-c5cc(=O)c6c(O)cc(OC)cc6o5)ccc4OC)c3o2)cc1 was read as RORg inh -3% and Gal4-VP16 FLuc -10%.
`Cc1c(C(=O)N(Cc2nccn2C)C(C)C)oc2c(F)cccc12` gave RORg inh -32% and Gal4-VP16 FLuc -8%.
COCCNC(=O)CNC(=S)N(CCCN1CCOCC1)Cc1cccs1 was read as RORg inh 5%, Gal4-VP16 FLuc 3% and KinaseGlo FLuc 1%.
